This is a sample that favours compounds with a hit; in the whole collection about 5.4% have one here.
Gal4-VP16 FLuc: Gal4-VP16 reporter inhibition counter-screen; 310,000 tested, 3.5% active; Potency, µM (doses to about 53.6 µM), most hits filed as inhibitors; Drosophila S2 Gal4-VP16 UAS-luciferase, luminescence, 20 h;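 also: Gal4-VP16 expression switched on by copper sulfate through the metallothionein promoter; nearly all actives have a fitted effect of over 50% in size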
RORgamma inh: ROR gamma (mouse) transcription inhibition; Drosophila S2 Gal4-RORgamma UAS-luciferase reporter, 20 h; Potency, µM (series often up to 53.6 µM), usual class: inhibitors; 310,000 tested, 5.4% active; AID 2551; also: nearly all actives have a fitted effect of over 60% in size
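Stably transfected Drosophila Schneider cells are the test system, with ROR gamma fused to Gal4 and luciferase under UAS control; luminescence is read after 20 hr of 700 uM copper sulfate induction at ambient temperature.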
CtBP-E1A blk: blocks the CtBP interaction with E1A. activity change, % (test concentration not listed). 340,000 tested, 0.49% active. AID 651724. AlphaScreen GST-E1A/His-CtBP binding, 1536-well; stronger effect = lower value; in the data active = activity change below about -65%; inconclusive = mostly about -30% to -63%
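AlphaScreen with 125 nM GST-E1A and 125 nM His-CtBP (5X stocks) in Tris pH 8.0, 300 mM NaCl, BSA, Tween 20, TCEP. Compounds preincubated 2 h at 37 deg C, then glutathione donor/nickel acceptor beads added for 1 h at 37 deg C in dark.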
Six1-Eya2 blk: Six1/Eya2 interaction inhibition; Q15475+O00167; AlphaScreen GST-Six1/His-Eya2 binding, biochemical; stronger effect = lower value; activity change, % (concentration not given with the values); 360,000 tested, 0.56% active; AID 651725; in the data active = activity change below about -65%; inconclusive = mostly about -30% to -63%
Target sequence (O00167 whole entry, looked up): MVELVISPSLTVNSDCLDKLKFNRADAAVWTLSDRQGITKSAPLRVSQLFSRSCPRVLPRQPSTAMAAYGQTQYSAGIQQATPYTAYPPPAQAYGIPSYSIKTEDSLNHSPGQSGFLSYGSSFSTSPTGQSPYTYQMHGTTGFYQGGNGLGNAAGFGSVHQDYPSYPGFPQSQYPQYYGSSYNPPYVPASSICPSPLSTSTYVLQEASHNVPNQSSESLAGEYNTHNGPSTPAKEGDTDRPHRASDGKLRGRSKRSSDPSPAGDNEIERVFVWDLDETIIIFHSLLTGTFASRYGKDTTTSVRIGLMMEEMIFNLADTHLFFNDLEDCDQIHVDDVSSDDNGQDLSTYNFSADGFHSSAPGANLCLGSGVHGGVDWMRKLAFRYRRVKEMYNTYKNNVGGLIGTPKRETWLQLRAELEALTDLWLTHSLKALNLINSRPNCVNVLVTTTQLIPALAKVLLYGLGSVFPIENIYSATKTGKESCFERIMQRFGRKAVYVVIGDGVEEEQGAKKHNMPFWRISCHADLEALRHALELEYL
Target sequence (Q15475 whole entry, looked up): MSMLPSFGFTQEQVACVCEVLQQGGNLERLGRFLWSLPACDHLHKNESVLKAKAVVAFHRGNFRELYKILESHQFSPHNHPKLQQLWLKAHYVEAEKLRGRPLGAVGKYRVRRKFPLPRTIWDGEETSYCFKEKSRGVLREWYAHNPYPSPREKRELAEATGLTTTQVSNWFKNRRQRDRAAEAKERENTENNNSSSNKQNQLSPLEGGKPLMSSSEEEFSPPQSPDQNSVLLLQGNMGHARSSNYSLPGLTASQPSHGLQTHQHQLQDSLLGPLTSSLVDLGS
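Six1/Eya2 binding was read as AlphaScreen signal after compounds were pinned into GST-Six1 plus His-tagged Eya2 (5X stock 250/500 nM) in pH 8.0 Tris/NaCl/TCEP buffer, beads added, then incubated 1 h, 37 C, dark.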
p53 reactivator: mutant p53 re-activation in reporter cells. H1299 p53-A138V BP100-luciferase reporter, luminescence, 24 h. AID 504706. Potency, µM (series often up to 92.2 µM), most hits filed as activators. 320,000 tested, 0.063% active; also: nearly all actives have a fitted effect of over 45% in size
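H1299 (p53-null), stable ts p53-A138V + BP100-Luc; 1000 cells/well, Opti-MEM/10% FBS; cpd 4 pt, 1:5; 24 h, 37 deg C, 5% CO2; detection reagent 10 min RT; luminescence.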
Numbers stand for hits; [ ] = remark or other dose. Unless noted, calls follow the shape of the dose curve; as a rule, active = well fitted curve in the direction sought with a large enough effect; inconclusive = small, poorly fitted or top-dose-only effect, or another doubt; inactive = no such curve, though single readings can be large; an effect the other way counts as inactive or inconclusive.

How did CCNc1ncc2nc(-c3cccs3)c(=O)n(Cc3cccc(OC)c3)c2n1 do in these assays?
Gal4-VP16 FLuc: inactive; RORgamma inh: inactive

What do the screens show for `Cc1cc(/C=N/NC(N)=S)c(C)n1-c1ccc(Cl)c(Cl)c1`?
Gal4-VP16 FLuc: 3.2µM; RORgamma inh: 1.4µM; CtBP-E1A blk: inactive; Six1-Eya2 blk: inactive; p53 reactivator: inactive

How did Cc1c(C(=O)Nc2ccncc2)sc2nc(-c3ccc(F)cc3)cn12 do in these assays?
Gal4-VP16 FLuc: inconclusive; RORgamma inh: inconclusive; CtBP-E1A blk: inactive; Six1-Eya2 blk: inactive; p53 reactivator: inconclusive

Results for O=C(O)/C=C/C(=O)Nc1cccnc1 ?
Gal4-VP16 FLuc: inconclusive; RORgamma inh: inactive; CtBP-E1A blk: inactive; Six1-Eya2 blk: inactive; p53 reactivator: inactive

How did C=CCOc1c(CNC2CCCC2)cc(Cl)cc1OC do in these assays?
Gal4-VP16 FLuc: inactive; RORgamma inh: inactive; CtBP-E1A blk: inactive; Six1-Eya2 blk: inactive; p53 reactivator: inactive

How did CCNc1ncc2nc(-c3ccccc3)c(=O)n(Cc3cccs3)c2n1 do in these assays?
Gal4-VP16 FLuc: inactive; RORgamma inh: inactive

Results for O=[N+]([O-])c1cccc(CN2C(COCc3ccccc3)CCC=CS2(=O)=O)c1 (stereo unspecified) ?
Gal4-VP16 FLuc: inactive; RORgamma inh: inactive

Results for S=c1[nH]nc(-c2ccncc2)n1Cc1ccccc1 ?
Gal4-VP16 FLuc: inactive; RORgamma inh: 13µM; CtBP-E1A blk: inactive; Six1-Eya2 blk: inactive; p53 reactivator: inactive

What do the screens show for `COc1ccc(OC)c(N2C(=O)CCCC2=O)c1`?
Gal4-VP16 FLuc: inactive; RORgamma inh: 11µM; CtBP-E1A blk: inactive; Six1-Eya2 blk: inactive

What do the screens show for `Cc1cc(C)n(-c2nc(C)nc(N)n2)n1`?
Gal4-VP16 FLuc: inactive; RORgamma inh: 14.1µM; CtBP-E1A blk: inactive; Six1-Eya2 blk: inactive; p53 reactivator: inactive

What do the screens show for `O=C(Nc1ccc(C(F)(F)F)cc1)C1CCN(S(=O)(=O)c2ccc(N3CCCC3=O)cc2)CC1`?
Gal4-VP16 FLuc: 3.5µM; RORgamma inh: inactive; Six1-Eya2 blk: inactive; p53 reactivator: inactive

How did Nc1ncnc(NNC(=O)CNC(=O)c2c(F)cccc2Cl)c1[N+](=O)[O-] do in these assays?
Gal4-VP16 FLuc: inactive; RORgamma inh: inactive; CtBP-E1A blk: inconclusive; Six1-Eya2 blk: inconclusive; p53 reactivator: inactive

How did O=C(O)c1ccc2c(c1)C(=O)N([C@H](Cc1ccc(-c3ccccc3)cc1)C(=O)O)C2=O do in these assays?
Gal4-VP16 FLuc: inactive; RORgamma inh: inactive

Results for COc1ccc(C(=O)N/N=C/c2c(CO)cnc(C)c2O)cc1 ?
Gal4-VP16 FLuc: inactive; RORgamma inh: inconclusive; Six1-Eya2 blk: inconclusive; p53 reactivator: inactive

What do the screens show for `O=C(Cc1ncc(C(F)(F)F)cc1Cl)NCc1ccco1`?
Gal4-VP16 FLuc: inactive; RORgamma inh: inactive; CtBP-E1A blk: inactive; Six1-Eya2 blk: inactive; p53 reactivator: inactive

What do the screens show for `CCOC(=O)C/C(C)=N/NC(=O)CNc1cccc(Cl)c1C`?
Gal4-VP16 FLuc: inactive; RORgamma inh: inactive; CtBP-E1A blk: inactive; Six1-Eya2 blk: inactive; p53 reactivator: inactive

Results for O=S(=O)(c1ccc2c(c1)C(=NO)c1cc(S(=O)(=O)N3CCCCC3)ccc1-2)N1CCCCC1 ?
Gal4-VP16 FLuc: 3.16µM; RORgamma inh: 3.55µM; CtBP-E1A blk: inactive; Six1-Eya2 blk: inactive; p53 reactivator: inactive

How did O=C(CSc1n[nH]c(-c2ccncc2)n1)Nc1ccc(Cl)c(C(=O)O)c1 do in these assays?
Gal4-VP16 FLuc: inactive; RORgamma inh: inactive; CtBP-E1A blk: inactive; Six1-Eya2 blk: inactive; p53 reactivator: inactive

What do the screens show for `Cc1cccc(NC(=S)N2CCC(C(=O)c3ccc(F)cc3)CC2)c1C`?
Gal4-VP16 FLuc: inconclusive; RORgamma inh: inconclusive; CtBP-E1A blk: inactive; Six1-Eya2 blk: inactive; p53 reactivator: inactive

Results for NC1=NC(=O)/C(=C/c2cn(Cc3ccccc3)c3ccccc23)S1 ?
Gal4-VP16 FLuc: inconclusive; RORgamma inh: inactive; CtBP-E1A blk: inactive; Six1-Eya2 blk: inactive; p53 reactivator: inactive

What do the screens show for `Cc1cc(C)cc(NC(=S)N(C)C)c1`?
Gal4-VP16 FLuc: inactive; RORgamma inh: 10µM; CtBP-E1A blk: inactive; Six1-Eya2 blk: inactive; p53 reactivator: inactive

What do the screens show for `O=C(NCc1cc([N+](=O)[O-])ccc1O)c1cccnc1Sc1ccccc1Cl`?
Gal4-VP16 FLuc: 2.82µM; RORgamma inh: 3.55µM; CtBP-E1A blk: inactive; Six1-Eya2 blk: inconclusive; p53 reactivator: inactive

How did CCOC(=O)C(=O)N(Nc1ccc(C)cc1)c1ccc(C)cc1 do in these assays?
Gal4-VP16 FLuc: inactive; RORgamma inh: inactive; CtBP-E1A blk: inactive; Six1-Eya2 blk: inactive; p53 reactivator: inactive

How did CCOC(=O)C1=C(Cc2ccc(F)cc2)C(=O)c2ccccc2C1=O do in these assays?
Gal4-VP16 FLuc: inactive; RORgamma inh: 14.1µM; CtBP-E1A blk: inactive; Six1-Eya2 blk: inactive; p53 reactivator: inactive

What do the screens show for `O=C(Nc1nccs1)c1ccc2ccccc2n1`?
Gal4-VP16 FLuc: inconclusive; RORgamma inh: 7.1µM; CtBP-E1A blk: inactive; Six1-Eya2 blk: inactive; p53 reactivator: inconclusive

What do the screens show for `Cc1cccc(NC(=O)C(=O)NNC(=O)c2ccc(C(C)(C)C)cc2)c1`?
Gal4-VP16 FLuc: 10µM; RORgamma inh: inconclusive; CtBP-E1A blk: inactive; Six1-Eya2 blk: inactive; p53 reactivator: inactive

How did Brc1ccc(N=Nc2ccc3ccccc3n2)cc1 do in these assays?
Gal4-VP16 FLuc: 0.45µM; RORgamma inh: 0.11µM; CtBP-E1A blk: inactive; Six1-Eya2 blk: inactive; p53 reactivator: inactive

How did Cc1ccc(S(=O)(=O)/N=C(\N)Nc2nc(C)c3cc(C)ccc3n2)cc1 do in these assays?
Gal4-VP16 FLuc: inactive; RORgamma inh: inactive; CtBP-E1A blk: inactive; Six1-Eya2 blk: inactive; p53 reactivator: inactive

How did Cc1cccc(CS(=O)(=O)c2ncc(Cl)c(C(=O)NCc3ccccc3)n2)c1 do in these assays?
Gal4-VP16 FLuc: 3.16µM; RORgamma inh: 5.62µM; Six1-Eya2 blk: inactive; p53 reactivator: inactive

What do the screens show for `COc1cccc(OC)c1C(=O)NCc1ccco1`?
CtBP-E1A blk: inactive; Six1-Eya2 blk: inactive

What do the screens show for `O=C(O)c1[nH]c2ccccc2c1C(c1cc(Br)ccc1O)c1c(C(=O)O)[nH]c2ccccc12`?
Gal4-VP16 FLuc: inactive; RORgamma inh: inactive; Six1-Eya2 blk: inactive; p53 reactivator: inactive

Results for Cc1[nH]c(=O)[nH]c(=O)c1/C=N\NC(=O)CCc1ccc(OC(C)C)cc1 ?
Gal4-VP16 FLuc: inactive; RORgamma inh: inactive; p53 reactivator: inactive

Bioassay records (PubChem)
